About 3,300 (8.5%) of roughly 39,000 compounds were called active. The list comes from a sample in which actives are over-represented; it also holds similar structures and randomly drawn compounds.
test system: HepG2; assay: cytotoxicity call (relative viability < 0.9); conditions: 10 µM

Row | SMILES | cytotoxicity call
1 | C[C@@H]1CCCCO[C@H](CN(C)C(=O)Nc2ccc3c(c2)OCO3)[C@H](C)CN([C@@H](C)CO)C(=O)c2cc(NS(=O)(=O)c3ccc(Cl)cc3)ccc2O1 | inactive
2 | O=C(C[C@@H]1CC=CC[C@H](NC(=O)OCC2c3ccccc3-c3ccccc32)C(=O)O[C@H](c2ccccc2)CNC1=O)N[C@@H](CO)Cc1ccccc1 | inactive
3 | O=c1[nH]ccn(-c2ccccc2)c1=O | active
4 | COCC#Cc1ccc2c(c1)O[C@H](CN(C)S(=O)(=O)c1cccc(OC)c1)[C@H](C)CN([C@H](C)CO)S2(=O)=O | inactive
5 | C[C@@H]1CN([C@@H](C)CO)C(=O)Cc2cc(NC(=O)Nc3ccc(C(F)(F)F)cc3)ccc2O[C@H]1CN(C)CC1CCCCC1 | active
6 | C[C@H]1CN([C@@H](C)CO)C(=O)Cc2cc(NC(=O)CCC(F)(F)F)ccc2O[C@@H]1CN(C)Cc1ccc(Cl)c(Cl)c1 | inactive
7 | COc1ccc(NC(=O)Nc2ccc3c(c2)C(=O)N([C@@H](C)CO)C[C@H](C)[C@H](CN(C)C(=O)CCC(F)(F)F)OCCCC[C@@H](C)O3)cc1 | inactive
8 | C[C@H](O)C#Cc1ccc2c(c1)O[C@H](CN(C)C(=O)c1ccccc1)[C@H](C)CN([C@@H](C)CO)S2(=O)=O | inactive
9 | CCCCC(=O)OCC(=O)[C@]1(O)Cc2c(O)c3c(c(O)c2[C@@H](O[C@H]2C[C@H](NC(=O)C(F)(F)F)[C@H](O)[C@H](C)O2)C1)C(=O)c1c(OC)cccc1C3=O | active
10 | COc1ccc2c3c(n(c2c1)C)[C@H](CO)N(Cc1ccccc1)C[C@]13CCN(CC1)C(=O)Nc1cccc(c1)F | inactive
11 | COc1cccc(S(=O)(=O)N(C)C[C@@H]2Oc3ncc(-c4cccc(C(=O)N(C)C)c4)cc3C(=O)N([C@@H](C)CO)C[C@H]2C)c1 | inactive
12 | Cc1cc(NC(=O)CSc2nnc[nH]2)no1 | inactive
13 | C[C@H]1CN([C@@H](C)CO)C(=O)c2cc(C#CC3CCCC3)cnc2O[C@@H]1CN(C)S(=O)(=O)c1cccc(F)c1 | active
14 | C[C@@H]1CN([C@@H](C)CO)C(=O)c2cc(NC(=O)Nc3ccc(C(F)(F)F)cc3)ccc2O[C@@H]1CN(C)Cc1ccc(Cl)c(Cl)c1 | active
15 | C[C@H](CO)N1C[C@H](C)[C@@H](CN(C)S(=O)(=O)c2cn(C)cn2)Oc2ccc(NC(=O)Nc3ccccc3)cc2CC1=O | inactive
16 | CCCCOc1cc(C(=O)NCCN(CC)CC)c2ccccc2n1.Cl | inactive
17 | O=C(C[C@H]1C=C[C@H](NC(=O)Cc2ccccn2)[C@H](CO)O1)NCCc1ccncc1 | inactive
18 | C[C@H]1CN([C@@H](C)CO)C(=O)c2cc(NC(=O)Nc3ccc(C(F)(F)F)cc3)ccc2O[C@@H]1CN(C)C(=O)NC1CCCCC1 | inactive
19 | C[C@@H]1CCCCO[C@@H](CN(C)CC2CCCCC2)[C@H](C)CN([C@H](C)CO)C(=O)c2cc(NC(=O)Nc3ccc4c(c3)OCO4)ccc2O1 | inactive
20 | C[C@H]1CCCCO[C@@H](CN(C)Cc2ccc(C(F)(F)F)cc2)[C@@H](C)CN([C@@H](C)CO)C(=O)c2cc(NS(C)(=O)=O)ccc2O1 | inactive
21 | C[C@H]1CCCCO[C@H](CN(C)C)[C@@H](C)CN([C@@H](C)CO)C(=O)c2cc(NC(=O)Nc3ccc(C(F)(F)F)cc3)ccc2O1 | inactive
22 | Nc1nc(=O)c2c([nH]1)NCC(CNc1ccc(C(=O)NC(CCC(=O)O)C(=O)O)cc1)=N2 (stereo not given) | inactive
23 | C=C(C)C1CCC2(C)CCC3(C)C(CCC4C5(C)CCC(O)C(C)(C)C5CCC43C)C12 (stereo not given) | inactive

Row | SMILES | cytotoxicity call
24 | Oc1ccc2ccccc2c1 | inactive
25 | CN(C)CC#Cc1ccc([C@@H]2[C@@H](CO)N3C(=O)CN(C(=O)c4cccnc4)C[C@H]23)cc1 | inactive
26 | O=C(C[C@H]1C=C[C@@H](NC(=O)CN2CCOCC2)[C@H](CO)O1)NCc1cccc(F)c1 | inactive
27 | CC(=O)N1[C@H](CNC(=O)CN2CCOCC2)[C@@H](c2ccccc2)[C@@H]1CO | inactive
28 | COc1ccc(-c2cc(=O)c3c(O)cc(O[C@@H]4O[C@H](CO[C@@H]5O[C@@H](C)[C@H](O)[C@@H](O)[C@H]5O)[C@@H](O)[C@H](O)[C@H]4O)cc3o2)cc1O | inactive
29 | COc1ccc(S(=O)(=O)Nc2ccc3c(c2)C(=O)N([C@@H](C)CO)C[C@@H](C)[C@@H](CN(C)CC2CCCCC2)OCCCC[C@@H](C)O3)cc1 | active
30 | C[C@@H]1CCCCO[C@H](CN(C)S(=O)(=O)c2cccs2)[C@H](C)CN([C@H](C)CO)C(=O)c2cc(NC(=O)Cc3ccccc3)ccc2O1 | inactive
31 | Cc1noc(C)c1NC(=O)Nc1cccc2c1O[C@@H](CN(C)S(=O)(=O)c1ccccc1)[C@@H](C)CN([C@@H](C)CO)C2=O | inactive
32 | CC(C)Cc1ccc([C@@H](C)C(=O)Nc2ccc(Cl)cc2)cc1 | active
33 | Cc1ccc(-c2nc(-c3ccc(Cl)cc3)cs2)cc1F | inactive
34 | NC[C@H]1COC2(CCCCC2)O1 | inactive
35 | C[C@H]1CN([C@@H](C)CO)C(=O)c2cc(NC(=O)Nc3ccc(C(F)(F)F)cc3)ccc2O[C@@H]1CN(C)CC1CCCCC1 | inactive
36 | C[C@@H]1CN([C@H](C)CO)C(=O)c2cccc(NC(=O)Nc3cccc4ccccc34)c2O[C@@H]1CN(C)S(=O)(=O)c1ccc(F)cc1 | inactive
37 | N=C(N)NCCCCN.O=S(=O)(O)O | inactive
38 | COc1ccc(C#Cc2cnc3c(c2)C(=O)N([C@@H](C)CO)C[C@H](C)[C@@H](CN(C)C(=O)CN(C)C)O3)cc1 | inactive
39 | CO[C@@H]1CN(C)C(=O)c2cc(NS(C)(=O)=O)ccc2OC[C@H](C)N(C(=O)CN(C)C)C[C@@H]1C | inactive
40 | CC(C)NC(=O)Nc1cccc2c1O[C@@H](CN(C)C(=O)NC1CCCCC1)[C@@H](C)CN([C@H](C)CO)C2=O | inactive
41 | CN(C)CCCNC(=O)C[C@H]1CC[C@H]2[C@@H](COc3ccc(NC(=O)c4ccc5c(c4)OCO5)cc3C(=O)N2C)O1 | inactive
42 | Oc1ccc2ccccc2c1 [beta-NAPHTHOL ] | active
43 | NCc1ccncc1 | inactive
44 | O=C(NCO)c1ccc([N+](=O)[O-])cc1 | inactive
45 | C[C@H](CO)N1C[C@H](C)[C@@H](CN(C)C(=O)C2CCOCC2)Oc2cc(-c3ccc(C(=O)N(C)C)cc3)ccc2S1(=O)=O | inactive
46 | Cc1ccc(S(=O)(=O)N(C)C[C@H]2OCCCC[C@H](C)Oc3ccc(NC(=O)C4CCCCC4)cc3C(=O)N([C@@H](C)CO)C[C@@H]2C)cc1 | active

Row | SMILES | cytotoxicity call
47 | COc1ccc(CN(C)C[C@H]2OCCCC[C@@H](C)Oc3ccc(NC(=O)Nc4ccccc4)cc3C(=O)N([C@H](C)CO)C[C@H]2C)cc1 | active
48 | C[C@@H]1CN([C@@H](C)CO)C(=O)c2cc(NC(=O)C3CC3)ccc2O[C@H]1CN(C)Cc1ccc(-c2ccccc2)cc1 | inactive
49 | C[C@@H]1CCCCO[C@H](CN(C)S(=O)(=O)c2cccs2)[C@H](C)CN([C@H](C)CO)C(=O)c2cc(NC(=O)c3ccccc3)ccc2O1 | inactive
50 | COc1ccc(S(=O)(=O)Nc2ccc3c(c2)C(=O)N([C@@H](C)CO)C[C@H](C)[C@H](CN(C)Cc2ccc(C(=O)O)cc2)OCCCC[C@@H](C)O3)cc1 | inactive
51 | C[C@@H]1CN([C@@H](C)CO)C(=O)c2cccc(NS(=O)(=O)c3ccc(F)cc3)c2O[C@H]1CN(C)Cc1ccc(Cl)c(Cl)c1 | inactive
52 | Cc1noc(C)c1C(=O)OCC(=O)NC1CC1 | inactive
53 | C[C@H]1CN([C@@H](C)CO)C(=O)c2cc(NS(=O)(=O)c3ccc(Cl)cc3)ccc2O[C@@H]1CN(C)C(=O)Nc1ccc(C(F)(F)F)cc1 | inactive
54 | COc1ncc(-c2ccc3c(Nc4cc(Oc5cc(F)cc(F)c5)cc(C(=O)O)c4)c(S(=O)(=O)NC4CC4)cnc3c2)c(OC)n1 | inactive
55 | Cc1noc(C)c1S(=O)(=O)Nc1cccc2c1O[C@@H](CN(C)C(=O)Nc1ccccc1)[C@@H](C)CN([C@H](C)CO)C2=O | inactive
56 | CNC(=O)C(=O)NC[C@H]1CCCN1S(=O)(=O)c1cccs1 | inactive
57 | Cc1ccc(S[C@]2(C(=O)NCC(C)C)CC(=O)N(Cc3cc(C(F)(F)F)cc(C(F)(F)F)c3)[C@@H]2c2ccc(CO)cc2I)cc1 | inactive
58 | C[C@H]1CN([C@@H](C)CO)C(=O)c2cccc(NC(=O)c3ccncc3)c2O[C@@H]1CN(C)Cc1ccc(Oc2ccccc2)cc1 | inactive
59 | Cc1ccc(S(=O)(=O)N(C)C[C@@H]2Oc3ccc(NC(=O)Cn4cnnn4)cc3C(=O)N([C@@H](C)CO)C[C@@H]2C)cc1 | inactive
60 | C[C@H]1CCCCO[C@H](CN(C)C(=O)Nc2cccc3ccccc23)[C@@H](C)CN([C@@H](C)CO)C(=O)c2cc(NS(C)(=O)=O)ccc2O1 | inactive
61 | COc1ccc(C#Cc2ccc3c(c2)O[C@H](CN(C)C(=O)c2ccccn2)[C@@H](C)CN([C@@H](C)CO)S3(=O)=O)cc1 | inactive
62 | COc1ccc(S(=O)(=O)Nc2cccc3c2O[C@@H](CN(C)S(=O)(=O)c2ccc(F)cc2)[C@H](C)CN([C@@H](C)CO)C3=O)cc1 | inactive
63 | C[C@@H]1CN([C@@H](C)CO)C(=O)Cc2cc(NS(=O)(=O)c3ccc(F)cc3)ccc2O[C@@H]1CN(C)S(=O)(=O)c1ccc(F)cc1 | inactive
64 | C[C@H]1CN([C@@H](C)CO)C(=O)Cc2cc(NC(=O)Cc3ccccc3)ccc2O[C@@H]1CN(C)Cc1ccc(-c2ccccc2)cc1 | inactive
65 | C[C@@H]1CN([C@H](C)CO)C(=O)c2cc(NC(=O)NC3CCCCC3)ccc2O[C@@H](C)CCCCO[C@H]1CN(C)C(=O)Nc1ccc(C(F)(F)F)cc1 | inactive
66 | COc1ccc([Si](C)(C)[C@@H]2[C@@H](CC(=O)N(CCO)Cc3ccccc3)O[C@]3(C(=O)N(Cc4cccc(N5CCCCC5=O)c4)c4ccccc43)[C@H]2C)cc1 | inactive
67 | C[C@@H]1CN([C@H](C)CO)C(=O)c2cccc(NC(=O)c3cnccn3)c2O[C@H]1CN(C)CC1CCCCC1 | inactive
68 | C[C@H](CO)N1C[C@H](C)[C@@H](CN(C)C(=O)Nc2ccc(C(F)(F)F)cc2)Oc2ccc(NC(=O)Cc3ccccc3)cc2C1=O | inactive
69 | Cc1noc(C)c1NC(=O)Nc1ccc2c(c1)C(=O)N([C@H](C)CO)C[C@H](C)[C@@H](CN(C)S(C)(=O)=O)O2 | inactive

From the antibiotic and cytotoxicity screens of Wong et al. (2023)
